Reference: PubChem BioAssay AID1259312 (Keith Lab, Institute of Cancer Science, University of …, 2017)
The campaign covered roughly 4,500 compounds. About 200 (4.4%) were called active.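 The calls were made as follows: active = cell survival measured by absorbance rises more than 2.5-fold over infected cells without compound; inactive = the rest.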 Many of the other results were omitted from the sample, so actives are more common in it than they were.

Experiment: survival after telomere uncapping, modulators, primary screen, cell-based (AID 1259312);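 also: virus expresses mutant telomerase RNA that uncaps telomeres and kills cells; compound added 2 days after infection so exposure lasts 3 days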
Conditions: HCT116 + Ad-hTR-mut, MTT, 5 d; at 10 µM, hits give high values

| SMILES | fold change |
| --- | --- |
| CCN(C(=O)Cc1cccs1)C1CCCCC1 | -1.09 (inactive) |
| Oc1[nH]c(=S)sc1/C=C/C=C/C=Nc1ccccc1 | inactive |
| OC[C@@H]1O[C@H](O[C@H]2O[C@H](CO[C@H]3O[C@H](CO)[C@H](O)[C@H](O)[C@H]3O)[C@@H](O)[C@H](O)[C@H]2O)[C@H](O)[C@H]1O | 2.81 (active) |
| COc1ccc(N/C=C(\C#N)C(N)=S)cc1OC | -3.68 (inactive) |
| Cc1ccc(-c2noc(COc3ccc4c(c3)OCO4)n2)cc1 | 1.5 (inactive) |
| O=S(=O)(c1ccccc1)N1CCN(c2ccccc2)CC1 | -1.03 (inactive) |
| S=c1n(CN2CCCCC2)nc(-c2ccccc2)n1-c1ccccc1 | 3.46 (active) |
| CC12CC3CC(C)(C1)CC(CC(=O)N1CCN(S(C)(=O)=O)CC1)(C3)C2 | 1.25 (inactive) |
| Clc1ccc(N=Cc2ccccc2Cl)nc1 | 1.71 (inactive) |
| O=S(=O)(Nc1ccc2c(c1)OCO2)c1ccc(Cl)cc1 | -1.43 (inactive) |
| O=C(NCCC1=CCCCC1)C(=O)NCc1ccco1 | -1.07 (inactive) |
| Oc1ccc(Br)cc1C=Nc1cc(Cl)cc(Cl)c1 | inactive |
| c1ccc2c(Cc3ccncc3)c3ccccc3nc2c1 | -1.25 (inactive) |
| CCCCc1ccc(C2C(C#N)=C(N)OC3=C2C(=O)CC(C)(C)C3)s1 (stereo not drawn) | 2.3 (inactive) |
| CC1Oc2ccc(S(=O)(=O)NCC3CCCO3)cc2NC1=O (stereo not drawn) | -1.21 (inactive) |
| O=C1/C(=C/c2c(N3CCOCC3)nc3ccccn3c2=O)SC(=S)N1CC1CCCO1 (stereo not drawn) | -1.1 (inactive) |
| CN1C(=O)C2(C(C#N)=C(N)Oc3c2c(=O)n(C)c(=O)n3C)c2ccccc21 (stereo not drawn) | -1.14 (inactive) |
| CCCCOC1CC[C@@]2(C)C(=CC[C@H]3[C@@H]4CC[C@H]([C@H](C)CCCC(C)C)[C@@]4(C)CC[C@@H]32)C1 (stereo partly drawn) | -1.1 (inactive) |
| Cc1cc(C)c(C#N)c(SCc2cc(=O)[nH][nH]2)n1 | 3.11 (active) |
| CC[C@H](/C=C/[C@@H](C)[C@H]1CC[C@H]2[C@@H]3CC=C4C[C@@H](O)CC[C@]4(C)[C@H]3CC[C@]12C)C(C)C | -1.34 (inactive) |
| CC1CCCN(c2nc3ccccn3c(=O)c2C=O)C1 (stereo not drawn) | -1.15 (inactive) |
| Cc1nccn1CCC(=O)O | 5.01 (active) |
| C=CC[C@H]1CC=C[C@H](CC=C)N1C(C)=O | -1.11 (inactive) |
| COc1cc2c(cc1N=Cc1cc(Br)ccc1O)oc1ccccc12 | inactive |
| CCCc1nnc(NC(=O)c2ccoc2C)s1 | -1.3 (inactive) |
| Brc1cccc(-c2nnc(SCc3ccon3)o2)c1 | -2.29 (inactive) |

| SMILES | fold change |
| --- | --- |
| S=c1[nH]nc(COc2ccccc2)n1-c1ccccc1 | 1.72 (inactive) |
| NCCNc1ccc([N+](=O)[O-])cc1[N+](=O)[O-] | 1.82 (inactive) |
| CCOC(=O)c1c(NC(=O)C23CC4CC(CC(C4)C2)C3)sc2c1CCN(C(=O)OCC)C2 | -1.15 (inactive) |
| CCc1sc(/C=C(/C#N)C(=O)OC)cc1[N+](=O)[O-] | -2.59 (inactive) |
| C#CCn1cc(/C=C2/SC(=NC)N(C)C2=O)c2ccccc21 | -1.74 (inactive) |
| NCCNC(=O)c1nonc1N | 1.63 (inactive) |
| NC(Cc1cc(F)ccc1F)C(=O)O (stereo not drawn) | -3.72 (inactive) |
| O=c1nc(N2CCOCC2)nc(Nc2ccccc2)[nH]1 | active |
| CC(C)(C)c1cc(C(C)(C)C)c(O)c(C(C)(C)C)c1 | -1.04 (inactive) |
| N#Cc1c(N)nc2c(c1-c1cccc(Br)c1)CCCC2 | 2.68 (active) |
| O=C(Nc1nonc1NC(=O)c1ccc2c(c1)OCO2)c1ccc2c(c1)OCO2 | -1.22 (inactive) |
| CN1C(=O)C(=O)c2cc(Br)ccc21 | -1.19 (inactive) |
| S=c1[nH]nc(COc2cccc3ccccc23)n1-c1ccccc1 | 3 (active) |
| [O-][n+]1onc(C(c2ccccc2)c2ccccc2)c1C(c1ccccc1)c1ccccc1 | -1.76 (inactive) |
| ON=C1C2CC3CC(C2)CC1C3 | -1.41 (inactive) |
| O=[N+]([O-])c1cc(Cl)c2cccnc2c1O | 2 (inactive) |
| COc1ccc(C2C=COc3n[nH]c(-c4ccccc4)c32)cc1OC (stereo not drawn) | 2.04 (inactive) |
| CCCCc1ccc(C2C3=C(CC(C)(C)CC3=O)OC3=C2C(=O)CC(C)(C)C3)s1 | -1.42 (inactive) |
| N#CC1=C(N)OC2=C(C(=O)CCC2)C12C(=O)Nc1ccccc12 (stereo not drawn) | 2.26 (inactive) |
| O=c1[nH]nc(CSCc2csc(-c3ccccc3)n2)[nH]1 | inactive |
| O=C(O)CNC(=O)c1cccs1 | 1.14 (inactive) |
| O=[N+]([O-])c1cc(Br)cc(C=NCCCCCCN=Cc2cc(Br)cc([N+](=O)[O-])c2O)c1O | inactive |
| CCOC(=O)CO/N=C(\C(=O)O)c1ccn[nH]1 | inactive |
| NC(=O)CSc1cccc2cccnc12 | -2.76 (inactive) |
| Cc1cc(C)n(-c2nc(N3CCOCC3)nc(N3CCOCC3)n2)n1 | 1.04 (inactive) |
| O=S(=O)(Nc1cccc(F)c1)c1ccc(F)cc1 | -1.33 (inactive) |

| SMILES | fold change |
| --- | --- |
| Nc1nonc1-c1ccccc1 | -1.8 (inactive) |
| Cc1ccc(C(c2c(C)[nH]n(-c3ccccc3)c2=O)c2c(C)[nH]n(-c3ccccc3)c2=O)o1 | 1.83 (inactive) |
| O=c1[nH]c(O)c(C=Nc2cc(Cl)ccc2O)c(=O)[nH]1 | inactive |
| S=C(c1ccco1)N1CCOCC1 | 1.24 (inactive) |
| O=c1[nH]c(O)c(C=Nc2ccccc2Br)c(=O)[nH]1 | inactive |
| CS(=O)(=O)Nc1ccc(F)cc1F | -1.21 (inactive) |
| COCCNC(=O)C(=O)NCCC1=CCCCC1 | 1.05 (inactive) |
| CCOC(=O)c1sc(N)nc1C | 1.75 (inactive) |
| O=S1(=O)CCC(SCc2nnc(-c3ccccc3)o2)C1 (stereo not drawn) | -1.78 (inactive) |
| O=C1C2C3CC(C(Br)C3Br)C2C(=O)N1c1ccc(Br)cc1 (stereo not drawn) | 1.06 (inactive) |
| N#CC1=C(N)n2c(s/c(=C\c3ccc(O)cc3)c2=O)=C(C#N)C1c1ccc(O)cc1 (stereo not drawn) | -3 (inactive) |
| CCCCCCCN=C(C)c1c(C(F)(F)F)[nH]n(-c2nc3ccccc3s2)c1=O | active |
| CCOC(=O)c1c(C)nn2cc(-n3cc([N+](=O)[O-])cn3)cnc12 | 5.25 (active) |
| O=[N+]([O-])c1ccc(N=Cc2cc(Br)cc(Br)c2O)cc1 | active |
| CC(=O)Nc1sc2c(c1C#N)CCCC2 | 1.19 (inactive) |
| Cc1ccc(-c2nc(CSc3nccc(N)n3)cs2)cc1 | -2.25 (inactive) |
| CCCCOc1ccc(C2C(C#N)=C(N)Nc3oc(OC)nc32)cc1CCC (stereo not drawn) | -1.87 (inactive) |
| Nc1nonc1C(=O)O | -1.12 (inactive) |
| CCOC(=O)C1=C(C)NC2=C(C(=O)CCC2)C1c1ccc(CC)s1 (stereo not drawn) | -1.61 (inactive) |
| COc1cc(OC)cc(-c2nc(N)n[nH]2)c1 | 1.56 (inactive) |
| Cn1c(=O)oc2ccc(S(=O)(=O)Nc3ccc4c(c3)n(C)c(=O)n4C)cc21 | -1.89 (inactive) |
| CS(=O)(=O)Nc1ccc(Br)cn1 | -1.27 (inactive) |
| O=S(=O)(Nc1ccc(S(=O)(=O)Nc2ccc(F)cc2)cc1)c1ccccc1 | -1.01 (inactive) |
| CCOC(=O)c1csc(N)n1 | 2.59 (active) |
| Brc1ccc2nc(SCCOc3ccccc3)[nH]c2c1 | -1.46 (inactive) |
| O=c1[nH]c(SCc2nc3ccc([N+](=O)[O-])cc3[nH]2)nc2ccccc12 | inactive |

| SMILES | fold change |
| --- | --- |
| Clc1ccc(-c2nc3sc(-c4ccc(Cl)cc4Cl)nc3s2)c(Cl)c1 | -2.46 (inactive) |
| CCOC(=O)C1CCN(C(=O)CC(C)C)CC1 | -1.61 (inactive) |
| CCOC(=O)/C(C#N)=C(\C#N)C(=O)OCC | 1.04 (inactive) |
| CC(=O)/C(=C1/OC(=O)c2ccccc21)c1ccc(C(C)=O)cc1 | 5.97 (active) |
| NC[C@@H]1O[C@H](O[C@H]2[C@@H](O)[C@H](O[C@@H]3[C@@H](O)[C@H](N)C[C@H](N)[C@H]3O[C@H]3O[C@H](CN)[C@@H](O)[C@H](O)[C@H]3N)O[C@@H]2CO)[C@H](N)[C@@H](O)[C@@H]1O | -1.27 (inactive) |
| Cc1sc2ccccc2[n+]1CCCS(=O)(=O)[O-] | 2.97 (active) |
| Cn1cc(Cl)c(C(=O)N2CCc3ccccc3C2)n1 | -2.46 (inactive) |
| CCCCNC(=O)Cn1cc([N+](=O)[O-])cn1 | -2.9 (inactive) |
| O=[N+]([O-])c1ccc(Cl)c(N2CCCC2)c1 | 2.03 (inactive) |
| CC(=O)OC[C@H]1O[C@@H](n2cc(C)c(=O)[nH]c2=O)C[C@@H]1OC(C)=O | -1.48 (inactive) |
| CC1=C(C(=O)OCC2CCCO2)C(c2ccc(C)o2)C2=C(CC(C)(C)CC2=O)N1 (stereo not drawn) | 2.87 (active) |
| CC(=O)OC1CCC2(C)C(=CCC3C2CC[C@]2(C)C(C(C)=O)CCC32)C1 (stereo partly drawn) | 1.32 (inactive) |
| CC12CC3CC(C)(C1)CC(CC(=O)NCC14CC5CC(CC(C5)C1)C4)(C3)C2 | 3.05 (active) |
| O=C1C=CC(=C(c2ccc(O)c(O)c2)c2ccccc2S(=O)(=O)O)C=C1O | 1.05 (inactive) |
| C=CCOC1OC(COC(C)=O)C(OC(C)=O)C(OC(C)=O)C1OC(C)=O (stereo not drawn) | 3.1 (active) |
| N#CC1=C(N)Oc2c(c3ccccc3oc2=O)C12C(=O)Nc1ccc(Br)cc12 (stereo not drawn) | 2.59 (active) |
| CN1CCN(S(=O)(=O)c2ccc(Br)cc2)CC1 | 3.8 (active) |
| O=C(O)c1[nH]ncc1[N+](=O)[O-] | 1.94 (inactive) |
| COc1cc2c(cc1OC)CC1(C2)c2ccccc2CN1C | -1.34 (inactive) |
| O=[N+]([O-])c1ccc(Cl)cc1N1CCN(CCO)CC1 | 2.17 (inactive) |
| Fc1ccccc1CSC1=NCCN1 | 3.44 (active) |
| S=C(c1ccc(-c2ccc(Br)cc2)o1)N1CCOCC1 | 1.09 (inactive) |
| O=[N+]([O-])c1ccc(OC2OC(CO)C(O)C(O)C2O)cc1 (stereo not drawn) | 1.11 (inactive) |
| O=C(CC1NC(=O)N(C2CCCCC2)C1=O)NCC12CC3CC(CC(C3)C1)C2 (stereo not drawn) | -1.28 (inactive) |
| NC(=O)c1c(NC(=O)CCC(=O)O)sc2c1CCCC2 | -1.38 (inactive) |
